Laboratory results reported in PubChem BioAssay (NCI).
The panel holds about 83,000 compounds, 20% with a hit somewhere; the sample as a whole holds those more often.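 For each line, cells grew in 96-well plates with the test compound present at a single concentration for 48 hours.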 Unmarked numbers belong to inactive results. The source made the active and inactive calls. The calls were made as follows: active = growth percent below 10; inactive = the rest.

Legend:
Assay in all cases: NCI-60 one-dose screen, 48 h (100 = growth as untreated, 0 = no growth, -100 = all killed)
Details in all cases: 10 µM unless noted
DU-145 prostate = system: DU-145 prostate
K-562 leukemia = system: K-562 leukemia
MALME-3M melanoma = system: MALME-3M melanoma
MDA-MB-231 breast = system: MDA-MB-231 breast
RXF 393 renal = system: RXF 393 renal
SF-268 CNS = system: SF-268 CNS
SF-295 CNS = system: SF-295 CNS
SF-539 CNS = system: SF-539 CNS
UACC-257 melanoma = system: UACC-257 melanoma
M14 melanoma = system: M14 melanoma
HCT-15 colon = system: HCT-15 colon
HT29 colon = system: HT29 colon
SNB-75 CNS = system: SNB-75 CNS
SNB-19 CNS = system: SNB-19 CNS
U251 CNS = system: U251 CNS
PC-3 prostate = system: PC-3 prostate
SK-MEL-5 melanoma = system: SK-MEL-5 melanoma
UACC-62 melanoma = system: UACC-62 melanoma
LOX IMVI melanoma = system: LOX IMVI melanoma
SK-MEL-28 melanoma = system: SK-MEL-28 melanoma

Compound | growth (DU-145 prostate) | growth (K-562 leukemia) | growth (MALME-3M melanoma) | growth (MDA-MB-231 breast) | growth (RXF 393 renal) | growth (SF-268 CNS) [%] | growth (SF-295 CNS) | growth (SF-539 CNS) | growth (UACC-257 melanoma) | growth (M14 melanoma) | growth (HCT-15 colon) | growth (HT29 colon) | growth (SNB-75 CNS) [%] | growth (SNB-19 CNS) [%] | growth (U251 CNS) | growth (PC-3 prostate) | growth (SK-MEL-5 melanoma) | growth (UACC-62 melanoma) | growth (LOX IMVI melanoma) | growth (SK-MEL-28 melanoma)
CC1(C)NCCC[C@]2(C)[C@H]3CC=C4[C@@H]5C[C@@](C)(CO)CC[C@]5(C)CC[C@@]4(C)[C@]3(C)CC[C@@H]12 | 75.6% | 9.28% (active) | 57% | 58% | 57.8% | 67.1 | 64.1% | 64.6% | 55.1% | 33.6% | 29.9% | 5.18% (active) | 98.9 | 61.6 | 34.2% | 35.1% | 50.7% | 73.6% | 45.2% | 68.2%
FCc1nc2nc(Cl)c(Cl)nc2[nH]1 | 104% | 93% | 97.3% | 128% | 105% | 94.9 | 93.7% | 100% | 99.2% | 107% | 103% | 99.4% | 91.2 | 94.9 | 101% | 95.2% | 99.4% | 94.9% | 95.3% | 105%
CCCCCCN(C)Cc1ccc(OCCOc2ccc(CN(C)CCCCCC)cc2)cc1 | 50.1% | -20.7% (active) | -80.6% (active) | 4.17% (active) | -29.2% (active) | 45.5 | -51.9% (active) | 13.5% | -52.5% (active) | -96.9% (active) | 5.57% (active) | 1.29% (active) | 28.8 | 27.9 | 7.97% (active) | 23.9% | -99.7% (active) | -11.5% (active) | -95.3% (active) | -68.7% (active)
COc1cccc(CNCCN2C(=O)c3ccc4c5c(ccc(c35)C2=O)C(=O)N(CCNCc2cccc(OC)c2)C4=O)c1 | 113% | 8.7% (active) | 26.3% | 78.1% | 87% | 74.1 | 113% | 97.8% | 79.1% | 71.7% | 9.24% (active) | 2.39% (active) | 120 | 84.2 | 76.9% | 78.9% | 58.8% | 96.8% | 59.4% | 120%
c1ccc(-c2nn(-c3ccccc3)[n+](-c3cccc4ccccc34)n2)cc1 | 29.1% | 8.3% (active) | -38.7% (active) | 31.5% | 30.8% | 26.4 | 16.8% | 25.6% | 17.5% | 27.6% | 103% | 12.1% | 48.4 | 24.9 | 17.7% | 6.61% (active) | -30.2% (active) | -2.14% (active) | 12.7% | 41.2%
CS(=O)(=O)c1ccc(-c2cc(-c3nnc(SCC(=O)Nc4ccc(C(=O)/C=C/c5ccc(Cl)cc5)cc4)n3-c3ccccc3)c3ccccc3n2)cc1 | 105% | 89.9% | 104% | 92.1% | 92.3% | 81.7 | 96% | 87.5% | 107% | 97.5% | 96.4% | 106% | 72.3 | 85.2 | 90.9% | 89.1% | 95.7% | 80.2% | 92.2% | 103%
O=C1CCC(NC(=S)Nc2ccccc2)N1 (stereo not given) | 112% | 97.5% | 99.6% | 109% | 117% | 104 | 110% | 105% | 104% | 110% | 113% | 98.3% | 113 | 100 | 104% | 102% | 106% | 99.9% | 97.5% | 108%
NNC(=O)/C(=C\c1ccc([N+](=O)[O-])cc1)CC(=O)c1ccc(Cl)c(Cl)c1 | 88.7% | 88.8% | 94.3% | 89% | 97.8% | 65.1 | 93.6% | 98.1% | 91.1% | 85.6% | 89.6% | 88.4% | 63.3 | 89.6 | 91.8% | 79.4% | 93.6% | 73.8% | 71.3% | 103%
COc1ccc(C(=O)c2cc(C)c(OC)c(C)c2)c(OC)c1O | -5.78% (active) | 8.52% (active) | 54.8% | 16.8% | 35.4% | 31.5 | 25.2% | -10.8% (active) | 50.6% | -1.65% (active) | 8.64% (active) | 26.6% | 57.8 | 22.2 | 14.5% | 19.5% | -34.5% (active) | 30.3% | 21.5% | 48.8%
Cc1cc(C)n(Nc2nc3ccccc3[nH]c2=O)c(=O)c1C#N | 101% | 94.3% | 91.7% | 80.6% | 97.9% | 92.9 | 95.6% | 87.2% | 97.6% | 98.8% | 102% | 110% | 79.5 | 93.1 | 95.4% | 94.8% | 95.3% | 94.8% | 91.5% | 104%
COC(=O)C1=C(C(=O)ONCCN(C)C)C2C=CC1(C(Cc1ccccc1)Nc1ccc(F)cc1)O2 (stereo not given) | 95.6% | 10.5% | -9.2% (active) | 108% | 111% | 91.7 | 113% | 97.3% | 104% | 101% | 48.1% | 75.1% | 106 | 105 | 100% | 105% | 105% | 90.9% | 96.3% | 96.1%
Cc1ccc(O)c(C(=O)O)c1 | 114% | 98.2% | 128% | 114% | 121% | 104 | 114% | 116% | 108% | 116% | 104% | 102% | 107 | 109 | 92.6% | 104% | 105% | 104% | 101% | 114%
CC(=O)CCSc1ccc(OC(C)=O)cc1 | 108% | 96.1% | 115% | 91.7% | 109% | 96.4 | 105% | 97.3% | 88.1% | 103% | 101% | 90.1% | 86.8 | 97.8 | 95.3% | 83.8% | 96.1% | 93.1% | 98.1% | 107%
O=S(=O)(NCCCNc1nccc(-c2c(-c3cccc(O)c3)nc3occn23)n1)c1ccc(F)cc1 | 85.8% | 68.7% | 17.9% | 62.7% | 68% | 84.5 | 101% | 101% | 19.7% | 27.5% | 90.2% | 36.3% | 104 | 113 | 95.3% | 81.4% | 35.7% | -1.99% (active) | 44.4% | 33.7%
